# Measurements reported in PubChem BioAssay (Tox21).
# Results filed as inconclusive are left out. Entries that show only a call come without a potency. Unmarked numbers belong to inactive results. Active and inactive are the calls of the source. The call rests on the fitted dose curve; in most records, active means well fitted activation curve with a large enough effect in the repeat runs; inconclusive means weak or mixed curves; inactive means flat fitted curve, though single readings scatter.
# Assay: A CellTox Green Cytotoxicity Assay to monitor cytotoxicity in HepG2 cells - 40 hour (AID 1224879); further: nearly all actives have a fitted effect of over 40% in size
# Conditions: CellTox Green fluorescence; series mostly up to 76.8 µM
# From the text: National Center for Advancing Translational Sciences [NCATS]
# NIH Chemical Genomics Center [NCGC]
# U.S. Environmental Protection Agency [EPA]
# National Institutes of Environmental Health Sciences [NIEHS]
# National Toxicology Program [NTP]
# Cell-based models are critical for drug discovery. Determining the natural cytotoxic effects resulting from test compounds is an essential research activity. A CellTox Green Cytotoxicity Assay to monitor cytotoxicity in real time of continues cell culture during 40 hours of the compound treatment was used to screen Tox21 10K library compounds in HepG2 cells. CellTox Green Cytotoxicity Assay is a nonlytic, homogeneous, biofluorescent method to measure cytotoxicity in cell culture after experimental manipulation. The assay system uses a proprietary asymmetric cyanine dye that is excluded from viable cells but preferentially stains the dead cell's DNA. […] Viable cells produce no appreciable increases in fluorescence. Therefore, the fluorescence signal produced by the binding interaction with dead cell DNA is proportional to cytotoxicity.
# The mixture of HepG2 cell suspension and reagents were dispensed at 600cells/6 ul/well in 1536-well tissue culture treated black solid bottom plates using a Multidrop dispenser. After the assay plates were incubated at a 37 C/5% CO2 incubator for 5 hours, 23 nL of compounds dissolved in DMSO, positive and negative controls was transferred to the assay plate by a pintool work station. The plates were incubated at 37 C for 40 hours. The fluorescence intensity were measured at 0h, 8h, 16h, 24h, 32h and 40h time points using ViewLux plate reader during compound treatment.
# Potency means the concentration at half of the fitted maximal effect.
SMILES,Potency,cytotoxicity increase
C=CC(=O)OCCOC(=O)CCC(=O)O,inactive,
O=C(c1ccccc1)c1ccc2n1CCC2C(=O)O (stereo not given),inactive,
C=Cc1c(C)c2cc3[nH]c(cc4nc(cc5nc(cc1[nH]2)C(C)=C5CCC(=O)O)C(CCC(=O)O)=C4C)c(C)c3C=C,inactive,
C[C@H](CCC(=O)O)[C@H]1CC[C@H]2[C@@H]3[C@H](O)C[C@@H]4C[C@H](O)CC[C@]4(C)[C@H]3CC[C@]12C,inactive,
CC(=O)O[C@@H]1C(=O)O[C@@H]2[C@H]1OC(=O)[C@@H]2OC(C)=O,26.8 µM (active),
COc1ccc2[nH]c(S(=O)Cc3ncc(C)c(OC)c3C)nc2n1 (stereo not given),inactive,
N#CCCNCCC#N,inactive,
Cc1ccccc1N=Nc1ccc(N=Nc2c(O)ccc3ccccc23)c(C)c1,inactive,
CC[C@H](C)[C@H](N)C(=O)O,inactive,
CN1CCN(C2=Nc3ccccc3Sc3ccc(Cl)cc32)CC1,inactive,
CCCCCCOC(=O)CCC,inactive,
O=C(O)C(c1ccc(Cl)cc1)c1ccc(Cl)cc1,inactive,
CC(=O)O[C@H]1C[C@@H]2CC[C@@H]3[C@H](CC[C@@]4(C)[C@H]3C[C@H]([N+]3(C)CCCCC3)[C@@H]4OC(C)=O)[C@@]2(C)C[C@@H]1N1CCCCC1,inactive,
CN(c1nccc(=O)[nH]1)C1CCN(c2nc3ccccc3n2Cc2ccc(F)cc2)CC1,inactive,
CN(C)CC[C@@H](c1ccc(Br)cc1)c1ccccn1,inactive,
C=CCCCCCC,inactive,
O=[N+]([O-])c1cc[n+]([O-])cc1,inactive,
CC1=CCC(C(C)C)C=C1 (stereo not given),inactive,
CCCCCCCCCCCCCCC1CO1 (stereo not given),inactive,
CC(C)(C)c1ccc(S)cc1,inactive,

SMILES,Potency,cytotoxicity increase
CCCCC(CC)(CO)CO,inactive,
C=C(C)C(=O)OCCN(C)C,inactive,
Oc1ccc(O)c2c(O)cccc12,inactive,
O=C(/C=C/c1ccc(O)c(O)c1)O[C@@H]1C[C@](O)(C(=O)O)C[C@@H](O)[C@H]1O,inactive,
CN1CCC[C@@H]1c1cccnc1,inactive,
O=C1c2cccc(O)c2C(=O)c2c(O)cc(CO)cc21,inactive,
CCCCCCCCCCCCCCCCCBr,,-11.7% [at 15.8 µM]
O=C(O)C1CCC(C(=O)O)CC1 (stereo not given),inactive,
C1CCC2OC2C1 (stereo not given),inactive,
Cl/C(=C\n1cncn1)c1ccc(Cl)cc1Cl,inactive,
Cc1cc(O)ccc1N,inactive,
CC(=O)c1c(C)c([N+](=O)[O-])c(C(C)(C)C)c([N+](=O)[O-])c1C,inactive,
NC(=S)N/N=C/c1cccnc1,inactive,
S=C(S)NCCNC(=S)S,inactive,
O=C(O)COC(=O)Cc1ccccc1Nc1c(Cl)cccc1Cl,inactive,
CCCOc1ccc2nc(NC(=O)OC)[nH]c2c1,0.477 µM (active),
CC1CCc2cc(F)cc3c(=O)c(C(=O)O)cn1c23 (stereo not given),inactive,
COCCCCCCCCOCCC[Si](C)(O[Si](C)(C)C)O[Si](C)(C)C,21.9 µM (active),
CC(C)NCC(O)c1cc(O)cc(O)c1 (stereo not given),inactive,
CCN(CC)CCOc1ccc2c(c1)C(=O)c1cc(OCCN(CC)CC)ccc1-2,26.8 µM (active),
